# TDP1 cell noCPT – qHTS for Inhibitors of human tyrosyl-DNA phosphodiesterase 1 (TDP1): qHTS in cells in absence of CPT; DT40 Tdp1-/- hTDP1 cells, no CPT, ATP luminescence, 48 h; 15% of 420,000 active; Potency, µM (titrated, usually from 46.2 µM), for the others: at the top dose activity change, negative = growth inhibition, most hits filed as inhibitors; AID 686978, 2013; note: nearly all actives have a fitted effect of over 55% in size
#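 Readout: luminescence from CellTiter-Glo after 30 min in the dark at RT. Cells: DT40 Tdp1-/- with stable hTDP1, 400/well. Exposure: compounds alone, ≥48 hr, 37 °C.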
# Gal4-VP16 FLuc – Gal4-VP16 reporter inhibition counter-screen | Drosophila S2 Gal4-VP16 UAS-luciferase, luminescence, 20 h | Potency, µM (titrated, usually from 53.6 µM), inactives show at the top dose activity, negative = inhibition, usual class: inhibitors | 3.5% of 310,000 active | AID 2546;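 note: Gal4-VP16 expression switched on by copper sulfate through the metallothionein promoter; nearly all actives have a fitted effect of over 50% in size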
# TDP1 cell CPT – DT40-hTDP1 cell growth loss with CPT. chicken DT40 Tdp1-/-;hTDP1 cells + 20 nM CPT, ATP luminescence, 48 h. Potency, µM (doses to about 46.2 µM), for the others: top-dose activity change, negative = growth inhibition, actives largely listed as inhibitors. 12% of 420,000 active; note: nearly all actives have a fitted effect of over 55% in size
#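 Cell growth measured by CellTiter-Glo luminescence after a minimum 48 h, 37 C compound exposure with 20 nM CPT in Tdp1-knockout DT40 cells stably expressing hTDP1, seeded 400/well; qHTS titration format.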
# 12-LOX inh – ALOX12 (human) lipoxygenase inhibition | 1.1% of 580,000 active | purified 12hLO, xylenol orange hydroperoxide absorbance | Potency, µM (top dose mostly 108 µM), for the others: at the top dose activity change, negative = inhibition, hits mostly inhibitors | AID 1671190
#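 Purified human 12hLO (150 nM final) in 25 mM Hepes, 0.01% Triton X-100, pH 7.0 was preincubated 15 min at room temperature with compound. Then 40 uM arachidonic acid was added, 30 min. Hydroperoxide was read by Fe-XO absorbance ratio 573/405 nm.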
# RORgamma inh – inhibitors of mouse ROR gamma transcriptional activity; P51450; Drosophila S2 Gal4-RORgamma UAS-luciferase reporter, 20 h; Potency, µM (doses to about 53.6 µM), for the others: at the highest dose activity change, negative = inhibition, most hits filed as inhibitors; 5.4% of 310,000 active; note: nearly all actives have a fitted effect of over 60% in size
# Target sequence (P51450 whole entry, looked up, the tested form may be a part): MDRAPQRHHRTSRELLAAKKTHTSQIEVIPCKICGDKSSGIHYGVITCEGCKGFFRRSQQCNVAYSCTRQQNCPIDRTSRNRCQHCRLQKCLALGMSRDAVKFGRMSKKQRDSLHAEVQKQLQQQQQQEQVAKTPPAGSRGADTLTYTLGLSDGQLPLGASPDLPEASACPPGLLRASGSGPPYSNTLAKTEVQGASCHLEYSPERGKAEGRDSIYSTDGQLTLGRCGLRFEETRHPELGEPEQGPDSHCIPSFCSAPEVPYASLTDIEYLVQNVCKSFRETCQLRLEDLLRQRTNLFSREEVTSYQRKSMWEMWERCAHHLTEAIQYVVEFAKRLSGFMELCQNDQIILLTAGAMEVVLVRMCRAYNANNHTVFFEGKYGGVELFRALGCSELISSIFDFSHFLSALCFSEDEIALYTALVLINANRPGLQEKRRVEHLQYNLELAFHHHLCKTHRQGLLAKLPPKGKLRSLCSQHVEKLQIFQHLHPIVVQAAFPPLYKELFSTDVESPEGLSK
#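 Luciferase reporter read in Schneider cells carrying Gal4-RORγ (mouse) and UAS-Photinus luciferase; cells given compound 1 h before 700 uM copper sulfate induction, then incubated 20 h at ambient temperature.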
# ELG1 repair inh – inhibitors of ELG1-dependent DNA repair in HEK293T cells; 2.3% of 330,000 active; AID 504467; Potency, µM (series often up to 46.1 µM), without a hit: top-dose activity change, negative = inhibition, most hits filed as inhibitors; HEK293T ELG1-luciferase reporter, luminescence, 16 h; DNA damage induced by 5-fluorouridine; note: nearly all actives have a fitted effect of over 55% in size
#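 In this reporter screen, reduction of luminescence relative to DMSO vehicle indicated activity. Compounds and 5-fluorouridine were added together to 2,000 cells per well, incubated for 16 hr at 37 °C, then developed with ONE-Glo.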
# * marks the source's active call; other numbers are inactive results; u = inconclusive; x = no result shown; [ ] = remark or other dose. Hits are enriched below; roughly 15% of the tested compounds scored in any of these assays. Calls come from the whole dose curve; as a rule, active = well fitted curve in the direction sought with a large enough effect; inconclusive = small, poorly fitted or top-dose-only effect, or another doubt; inactive = no such curve, though single readings can be large; an effect the other way counts as inactive or inconclusive. % is set by controls: 0 for no effect and ±100 for the full control effect; potency is the fitted concentration of half-maximal effect.
SMILES,TDP1 cell noCPT,Gal4-VP16 FLuc,TDP1 cell CPT,12-LOX inh,RORgamma inh,ELG1 repair inh
Clc1cccc(Nc2nc(N3CCOCC3)nc(N3CCOCC3)n2)c1,u,0%,u,-21%,0%,u
Cn1c(=O)c2c(nc(NCc3ccc4c(c3)OCO4)n2Cc2c(F)cccc2Cl)n(C)c1=O,x,x,x,0%,x,x
CNC(=O)NC(=O)C(C)NC(C)c1ccc(Cl)cc1 (stereo not drawn),x,x,x,-13%,x,x
COc1ccc(OC)c(CNC(=O)c2cc(Br)ccc2O)c1,x,x,x,-39%,x,x
Cc1cccc(-n2c(N)c(C(=O)NCCN3CCOCC3)c3nc4ccccc4nc32)c1,18µM*,-3%,u,0%,3%,u
FC(F)(F)c1cc(-c2ccccc2)nc(SCc2ccccc2Cl)n1,x,x,x,-12%,x,x
CCC(=O)N1CCN(c2nc(CC)nc3sc4c(c23)CCCC4)CC1,u,1%,-27%,0%,13%,u
C[C@H](NC(=O)C[C@@H]1c2nc(NC(=O)c3ccc(F)cc3)sc2C[C@@H]2[C@](C)(CO)[C@H](O)CC[C@]21C)c1ccccc1,x,x,x,13%,x,x
CCOc1ccc(NS(=O)(=O)c2ccc3[nH]cc(C(=O)NC4CCCC4)c(=O)c3c2)cc1,-23%,x,-1%,u,x,x
O=C(NC(=S)N(CCCCO)C1CCCCC1)c1sc2ccccc2c1Cl,16µM*,0.89µM*,16µM*,u,0.1µM*,-2%
Clc1ccc(Cl)c(-c2nn3c(COc4ccccc4)nnc3s2)c1,u,-3%,16µM*,u,-9%,-4%
Cc1ccc(OCC(=O)Nc2ccc3c(c2)OCO3)cc1C,26µM*,-4%,-6%,4%,7%,22%
COc1ccccc1NC(=O)CN1CCN(CC(=O)Nc2ccc(F)cc2F)CC1,-22%,u,-27%,8%,24%,u
Cc1ccc(Cc2c(-c3ccc(F)cc3)nc3c(Cl)cc(C(F)(F)F)cn23)cc1,-15%,x,-30%,u,x,x
COc1ccc(-c2noc(C(=O)O)c2[C@@H](C)NC(=O)c2cc(C)n(C)n2)cc1,x,x,x,-12%[176 µM],x,x
COc1ccc([N+](=O)[O-])cc1NC(=S)NC(C)=O,u,2%,u,-5%,-9%,-2%
CCN(CC)C(=O)C1=C(C)N(Cc2ccc(C(C)(C)C)cc2)C(=O)C(CC(=O)NCC2CCCCC2)C1 (stereo not drawn),18µM*,x,13µM*,u,x,x
COc1ccc(-c2cc(C(=O)N3CCc4ccccc4C3)no2)cc1,u,-5%[10 µM],-10%,-10%,-2%,7%
CC(CNC(=O)Cn1ccc2cc(S(=O)(=O)N3CCCCC3)ccc21)c1ccccc1 (stereo not drawn),21µM*,x,u,u,x,x
CCC(=O)Nc1ccccc1N1CCN(c2ccc(F)cc2)CC1,u,-7%,21µM*,-1%,14%,-16%
CN(CCOc1ccc(Br)cc1)C(=O)c1cc(=O)[nH]c2ccccc12,x,x,x,9%,x,x
CCOC(=O)/C(=N\Nc1ccc(Cl)cc1)Sc1nnc(-c2ccc(OC)cc2)n1C,-12%,6.3µM*,-17%,u,4.5µM*,8%
CN(C)c1nc(OCCNC(=O)Nc2ccccc2)nc(N2CCOCC2)n1,-78%,-2%,23µM*,0%[57.4 µM],-2%,-19%
COc1ccc(CN2CCC3(C2)C(=NC2CCCCC2)NC(=O)N3c2cccc(OC)c2)cc1 (stereo not drawn),x,x,x,3%[6.33 µM],x,x
Cc1ccc2c(ccn2CCC(=O)Nc2nnc(C(C)C)s2)c1,x,x,x,-3%,x,x
Cc1ccccc1NS(=O)(=O)c1ccc(C(=O)NCC(c2ccco2)N2CCCCC2)cc1 (stereo not drawn),23µM*,x,u,-9%,x,u
CCN=c1scc(C)n1/N=C/c1cc(Br)c(O)c(OC)c1,u,-15%[10 µM],-26%,u,2%,5.8µM*
